The panel holds about 83,000 compounds, 20% with a hit somewhere; the sample as a whole holds those more often.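 The test compound was applied at a single concentration to cells in 96-well plates for 48 hours, and percent growth was recorded.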 Active and inactive are the calls of the source. The calls were made as follows: active = growth percent below 10; inactive = the rest.
Tests used:
Test in all cases: NCI-60 one-dose screen, 48 h (100 = growth as untreated, 0 = no growth, -100 = all killed)
Details in all cases: 10 µM unless noted
[1] = test system: SN12C renal
[2] = test system: UO-31 renal
[3] = test system: ACHN renal
[4] = test system: CAKI-1 renal
[5] = test system: A498 renal
[6] = test system: CCRF-CEM leukemia
[7] = test system: MOLT-4 leukemia
[8] = test system: SR leukemia
[9] = test system: RPMI-8226 leukemia
[10] = test system: OVCAR-8 ovarian
[11] = test system: OVCAR-5 ovarian
[12] = test system: OVCAR-4 ovarian
[13] = test system: IGROV1 ovarian
[14] = test system: OVCAR-3 ovarian
[15] = test system: HS 578T breast
[16] = test system: NCI/ADR-RES ovarian
[17] = test system: EKVX NSCLC
[18] = test system: SK-OV-3 ovarian
[19] = test system: TK-10 renal

Measured: growth

COc1cc(/C=C/c2cc(/C=C/c3ccc(O)c(OC)c3)n(C(=O)c3ccc(Cl)cc3)n2)ccc1O
active: [2] 0.559% | [5] 7.49% | [6] 0.628% | [7] 5.8% | [8] 3.07% | [9] -16.1% | [14] 7.65%
inactive: [1] 13.6% | [3] 11.5% | [4] 17.9% | [10] 29.1% | [11] 79.9% | [12] 36.5% | [13] 34% | [15] 10.1% | [16] 21.9%

COc1ccccc1-n1c(-c2ccc(O)cc2C)cn2c3c(=O)[nH]c(=O)n(C)c3nc12
inactive: [17] 98.7% | [1] 75% | [2] 74.2% | [3] 74% | [4] 79.4% | [5] 80.2% | [6] 106% | [7] 81.4% | [8] 90.8% | [9] 93% | [10] 86.3% | [11] 86.9% | [12] 84.4% | [18] 65.8% | [13] 21.9% | [15] 50.2% | [16] 108%

Nc1c(C(=O)Nc2cccc(Cl)c2)sc2nc3c(cc12)C(O)CCC3 (stereo unspecified)
inactive: [1] 35.5% | [2] 41.9% | [3] 43.3% | [4] 37% | [6] 15.7% | [7] 16.3% | [10] 36.8% | [11] 51.2% | [12] 52.7% | [18] 35.4% | [13] 31.1% | [15] 24.5%
active: [5] -10.6% | [8] 8.19% | [9] 6.38% | [14] -33.4% | [16] 8.73%

COc1ccc(Oc2ccccc2NC(=O)CNC(=O)c2cccc3ccccc23)cc1
inactive: [17] 46.3% [5 µM] | [1] 46.7% [5 µM] | [19] 47.6% [5 µM] | [3] 40.3% [5 µM] | [6] 15.5% [5 µM] | [7] 17.1% [5 µM] | [8] 23.7% [5 µM] | [9] 27.4% [5 µM] | [10] 17% [5 µM] | [11] 40.9% [5 µM] | [12] 67.2% [5 µM] | [18] 20.4% [5 µM] | [13] 33% [5 µM] | [16] 15.3% [5 µM]
active: [5] 7% [5 µM] | [14] -16.6% [5 µM]

COc1cccc(N2CCN(CC(=O)N3CCN(c4nnc(-c5ccc(Cl)cc5)c(-c5ccc(Cl)cc5)n4)CC3)CC2)c1
inactive: [17] 57% | [1] 76.7% | [19] 93.8% | [3] 57.1% | [4] 92.2% | [5] 55.4% | [6] 43.2% | [7] 28.4% | [11] 85.9% | [12] 57.9% | [18] 95.6% | [14] 68.1% | [15] 58.4% | [16] 65.2%
active: [9] -37.2%

COc1cc(C(=O)c2cc3c(cc2C)OCO3)cc(OC)c1OC
inactive: [1] 32.4% | [2] 44.8% | [19] 62.8% | [3] 36.3% | [4] 13.5% | [7] 23.1% | [9] 39.1% | [10] 20.4% | [11] 43.1% | [12] 38% | [18] 11.1% | [13] 25.1% | [15] 44.3% | [16] 15.3%
active: [5] -2.13% | [14] 5.31%

O=C1/C(=C/c2cccc(Cl)c2)CCc2ccccc21
inactive: [1] 95.9% | [2] 76.1% | [19] 85.9% | [4] 76.9% | [7] 83.3% | [9] 22.3% | [10] 91.1% | [11] 111% | [12] 100% | [18] 114% | [13] 94% | [14] 104% | [16] 100%

COc1ccc(/C=C2\CCc3ccccc3C2=O)cc1
inactive: [1] 94.5% | [2] 87.5% | [19] 79.8% | [4] 50.8% | [7] 73.9% | [9] 82.1% | [10] 90% | [11] 109% | [12] 89.6% | [18] 102% | [13] 81.8% | [14] 89.6% | [15] 97.3% | [16] 60.5%

c1cc[n+](Cc2ccnc3ccccc23)cc1
inactive: [1] 102% | [2] 73.6% | [3] 94.2% | [4] 91.1% | [5] 109% | [7] 108% | [8] 24.1% | [9] 97.1% | [10] 99.6% | [11] 103% | [18] 103% | [13] 117% | [14] 118% | [15] 109% | [16] 109%

COc1cc(Cl)cc(-c2nn(-c3cccc(NC(=O)c4cc(C(F)(F)F)cc(C(F)(F)F)c4)c3)cc2-c2ccncc2)c1
active: [5] -1.74%
inactive: [1] 69.8% | [2] 54.3% | [3] 58.2% | [4] 68.6% | [6] 57.1% | [7] 55.3% | [8] 41% | [9] 43.6% | [10] 55.4% | [11] 83% | [12] 72.1% | [18] 83.4% | [13] 100% | [15] 81.1% | [16] 67.8%

COc1ccc(-c2cc(-c3cccnc3)nc(S(=O)(=O)CC(=O)Nc3ccc(C)cc3)c2C#N)cc1OC
inactive: [1] 97.2% | [2] 59.8% | [3] 98.3% | [4] 91.2% | [5] 57.3% | [6] 100% | [7] 75.2% | [8] 77.4% | [9] 79.8% | [10] 91.6% | [11] 120% | [12] 90.3% | [13] 107% | [14] 95.4% | [15] 81.9% | [16] 86.8%

O=C1/C(=C/c2ccccc2Cl)CCc2ccccc21
inactive: [1] 94.6% | [2] 97.4% | [19] 89.4% | [3] 112% | [4] 81.8% | [7] 90.9% | [9] 95.4% | [10] 96.7% | [11] 109% | [12] 110% | [18] 116% | [13] 97.3% | [15] 99.1% | [16] 102%

CN1CCN(CCCCCN=c2cc3c(=O)n(CCCCCN4CCN(C)CC4)c(=O)c4c(NCCCCCN5CCN(C)CC5)cc5c(O)n(CCCCCN6CCN(C)CC6)c(=O)c2c5c4-3)CC1
active: [17] -11.4% | [1] 5.16% | [8] 1.43% | [11] -9.79% | [18] -29.6% | [13] -0.0469% | [14] 3.82% | [15] -2.4%
inactive: [2] 115% | [3] 88.5% | [4] 102% | [5] 95.6% | [6] 13.9% | [7] 25.2% | [10] 12.6% | [16] 110%

Cc1[nH]ccc2cc3nc4ccccc4c3cc12
inactive: [17] 30.7% | [1] 27.8% | [3] 15.4% | [4] 52% | [6] 17.1% | [9] 15.9% | [10] 20.6% | [11] 42% | [12] 38.4% | [18] 34.7% | [13] 23.6% | [14] 41.6% | [15] 55.3% | [16] 24.9%
active: [5] 4.99% | [7] 8.62% | [8] 3.33%

CC1(C)CC2(C)CC(=O)C1C(C(=O)O)C2C(=O)O (stereo unspecified)
inactive: [17] 121% | [1] 105% | [2] 98% | [3] 97.2% | [4] 114% | [5] 111% | [6] 99.4% | [7] 94.3% | [8] 90% | [9] 106% | [10] 102% | [11] 98.3% | [12] 109% | [18] 101% | [13] 109% | [15] 102% | [16] 113%

CCOC(=O)c1cnc2c(C)cc(C)cc2c1NCCCN(C)C
active: [4] -7.71% | [7] 5.24% | [9] 7.09% | [13] 5.17%
inactive: [17] 41% | [1] 37.6% | [19] 30.7% | [3] 28.7% | [5] 64.5% | [6] 19.8% | [11] 38.6% | [12] 44.4% | [18] 38.6% | [14] 34.5% | [15] 65.7% | [16] 31.7%
